Experimental data published in the supplement of paper PMC10941209.

tested on: HFF; assay: cell viability relative to DMSO control; higher = less cytotoxic; conditions: 1 µM; 72 h
Description: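 Single-dose cytotoxicity screen of the MMV Pandemic Response Box at 1 uM on human foreskin fibroblasts (HFF), 72 h at 37 C. Viability measured by MTT (OD 550 nm) and normalised to the DMSO control (% survival).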

SMILES	cell viability
Cc1ccc(C)c(OCCCCCCN2C[C@H](O)[C@@H](O)[C@H](O)[C@H]2CO)c1	64.6%
Nc1cccc(-c2nc(N)nc(NC3Cc4ccccc4C3)n2)c1	68.2%
C[C@@H]1O[C@@H]1P(=O)(O)O	65%
COC(=O)Nc1nc2c(C)cccc2[nH]1	69.3%
CCc1ccccc1OCCN1CCCCCC1	55.1%
Fc1ccc(-c2nc(-c3c[nH]c4ccc(Br)cc34)[nH]c2-c2ccc(F)cc2)cc1	67.2%
CCN(CC)CCCC(C)Nc1ccnc2cc(Cl)ccc12 (configuration not stated)	66.4%
CC1(C)C[C@H]1C(=O)N/C(=C\CCCCSC[C@@H](N)C(=O)O)C(=O)O	71.5%
Nc1nc2c(ncn2COCCO)c(=O)[nH]1	68.8%
O=C(O)c1ccccc1Sc1ncnc2sc3c(c12)CCC3	67.7%
O=C(NCCN1CCCCC1)c1cccc(C(F)(F)F)c1	70.6%
CC(C)(C)c1ccc(C(Cn2cccc(C(F)(F)F)c2=O)NC2Cc3ccccc3C2)cc1 (configuration not stated)	67.8%
O=C(N[C@H](Cc1cccc2ccccc12)C(=O)NCCc1c[nH]cn1)C1Cc2ccccc2C1	62.3%
Nc1nc(-c2ccccc2)nc2c1ncn2[C@@H]1O[C@H](COS(=O)(=O)NC(=O)c2ccccc2O)[C@@H](O)[C@H]1O	72.2%
CCCC1(C2CC2)c2cc(Cl)ccc2NC(=O)N1C (configuration not stated)	62.3%
O=C(CCc1ccc2c(c1)OCO2)NCc1ccc(-c2ccccc2F)cc1	65.7%
COc1cc(NC(=O)CN2C(=O)NC(c3ccccc3)(c3ccccc3)C2=O)cc(OC)c1	61%
Clc1cccc(-c2nnc(-c3ccccc3)o2)c1	64.1%
COc1cc(C(C(=O)NC2CCCCC2)N(C(=O)Cc2c[nH]c3ccccc23)c2ccc(C(C)C)cc2)cc(OC)c1OC (configuration not stated)	66.3%

SMILES	cell viability
C[C@@H](NC(=O)c1ccccc1-c1ccccc1)B(O)O	59.6%
O=C(O)C[C@H]1CC[C@H](c2ccc(-c3ccc(Nc4ccc(C(F)(F)F)nc4)cn3)cc2)CC1	67.6%
Cc1cc(-c2ccccc2)c(C(=O)C(=O)Nc2ccc(N3CCN(c4ncc(F)cn4)CC3)cc2)n1C	76.8%
O=C(c1cc(O)nc2ccccc12)N1CCN(c2ccccc2)CC1	67%
C[C@H](NC(CC(=O)c1ccccc1C(F)(F)F)C(=O)O)c1ccccc1 (some centres not stated)	63.6%
CC(C)(C)NC(=O)[C@@H]1C[C@@H]2CCCC[C@@H]2CN1C[C@@H](O)[C@H](Cc1ccccc1)NC(=O)[C@H](CC(N)=O)NC(=O)c1ccc2ccccc2n1	78.9%
O=c1cc(Nc2ccc3ccccc3c2)[nH]c(=O)[nH]1	65.6%
CCOCc1nc2c(N)nc3ccccc3c2n1CC(C)(C)O	70.5%
CC(C)Oc1ccc(-n2cnc3cc(/C=C\c4ccc(C(C)(C)O)cc4)ccc32)cc1	64.2%
O=C(Nc1ncc(Cc2cccc3ccccc23)s1)C1CCCCC1	58.6%
CCCCc1ccc(-c2nc(C)c(C(=O)OC)s2)cc1	63.9%
Nc1nc(O)c(Br)c(-c2cccc(Cl)c2)n1	61.7%
COc1ccc(C2CNC(=O)C2)cc1OC1CCCC1 (configuration not stated)	69.5%
NS(=O)(=O)c1ccc(NC(=O)NC(c2ccccc2)c2ccccc2)cc1	72.8%
Cc1ccc(NC(=O)c2ccc(CN3CCN(C)CC3)cc2)cc1Nc1nccc(-c2cccnc2)n1	50.1%
Cc1ncc([N+](=O)[O-])n1CC(O)CN1CCOCC1 (configuration not stated)	61.1%
Nc1nc(-c2ccccc2)nc2[nH]nc(Nc3ccc(C(F)(F)F)cc3)c12	64.3%
Cc1cccc(CC(=O)N[C@H]2CCOC2=O)c1	77.2%
